Inconclusive results are not listed. Where a call stands in place of a potency, no number is given. Active and inactive are the calls of the source. Calls follow the shape of the dose curve; as a rule, active = well fitted curve in the direction sought with a large enough effect; inconclusive = small, poorly fitted or top-dose-only effect, or another doubt; inactive = no such curve, though single readings can be large; an effect the other way counts as inactive or inconclusive.
Experiments:
[1] = Quantitative High-Throughput drug screen in 47 multiple myeloma cell lines against the NCATS MIPE library collection: NCIH929_DSMZ cell viability assay (AID 1918978); details: NCI-H929 myeloma viability, CellTiter-Glo ATP, 48 h; series mostly up to 45.8 µM; also: nearly all actives have a fitted effect of over 35% in size
Method in brief: (§1)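 500 cells/well per myeloma line exposed to pinned MIPE 4.0 compounds for 48 h at 37 °C, 5% CO2. Viability read as ATP by CellTiter-Glo luminescence, normalised to DMSO-only (100%) and media-only (0%) wells.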

[2] = Quantitative High-Throughput drug screen in 47 multiple myeloma cell lines against the NCATS MIPE library collection: OCIMY1_PLB cell viability assay (AID 1918979); details: OCI-MY1 myeloma viability, CellTiter-Glo ATP, 48 h; series mostly up to 45.8 µM; also: nearly all actives have a fitted effect of over 35% in size
Method in brief: as §1

[3] = Quantitative High-Throughput drug screen in 47 multiple myeloma cell lines against the NCATS MIPE library collection: MM1S_ATCC cell viability assay (AID 1918980); details: MM1S myeloma viability, CellTiter-Glo ATP luminescence, 48 h; series mostly up to 45.8 µM; also: nearly all actives have a fitted effect of over 45% in size
Method in brief: as §1

[4] = Quantitative High-Throughput drug screen in 47 multiple myeloma cell lines against the NCATS MIPE library collection: MM1R_ATCC cell viability assay (AID 1918981); details: MM1R multiple myeloma cells, CellTiter-Glo viability, 48 h; series mostly up to 45.8 µM; also: nearly all actives have a fitted effect of over 35% in size
Method in brief: as §1

[5] = Quantitative High-Throughput drug screen in 47 multiple myeloma cell lines against the NCATS MIPE library collection: LP1_DSMZ cell viability assay (AID 1918982); details: LP1 myeloma viability, CellTiter-Glo ATP luminescence, 48 h; series mostly up to 45.8 µM; also: nearly all actives have a fitted effect of over 35% in size
Method in brief: as §1

[6] = Quantitative High-Throughput drug screen in 47 multiple myeloma cell lines against the NCATS MIPE library collection: KMS28PE_JCRB cell viability assay (AID 1918983); details: KMS28PE multiple myeloma viability, CellTiter-Glo ATP, 48 h; series mostly up to 45.8 µM; also: nearly all actives have a fitted effect of over 35% in size
Method in brief: as §1

[7] = Quantitative High-Throughput drug screen in 47 multiple myeloma cell lines against the NCATS MIPE library collection: KMS34_JCRB cell viability assay (AID 1918985); details: KMS34 myeloma viability, CellTiter-Glo ATP luminescence, 48 h; series mostly up to 45.8 µM; also: nearly all actives have a fitted effect of over 40% in size
Method in brief: as §1

[8] = Quantitative High-Throughput drug screen in 47 multiple myeloma cell lines against the NCATS MIPE library collection: OCIMY7_PLB cell viability assay (AID 1918987); details: OCI-MY7 myeloma viability, CellTiter-Glo ATP, 48 h; series mostly up to 45.8 µM; also: nearly all actives have a fitted effect of over 65% in size
Method in brief: as §1

[9] = Quantitative High-Throughput drug screen in 47 multiple myeloma cell lines against the NCATS MIPE library collection: L363_DSMZ cell viability assay (AID 1918984); details: L363 myeloma viability, CellTiter-Glo ATP luminescence, 48 h; series mostly up to 45.8 µM; also: nearly all actives have a fitted effect of over 40% in size
Method in brief: as §1
Potency is read from the fitted curve at half-maximal effect.

In the case of `CN1CCN(c2ccc([N+](=O)[O-])c3no[n+]([O-])c23)CC1`, the Potency [1] is reported as 11.8 µM (active), the Potency [2] is reported as 26.4 µM (active) and the Potency [3] is reported as 23.5 µM (active). For the same molecule, the Potency [4] was 20.9 µM (active), the Potency [5] was 18.7 µM (active) and the Potency [6] was 18.7 µM (active). For the same molecule, the Potency [7] was 14.8 µM (active) and the Potency [8] was 4.18 µM (active).
With `C[C@]12COC(=O)C[C@@H]1CC[C@@H]1[C@H]2CC[C@@]2(C)[C@H]1CC[C@]2(C)O` the Potency [1] was “inactive”, the Potency [2] was “inactive” and the Potency [3] was “inactive”. For the same molecule, the Potency [4] was “inactive” and the Potency [6] was “inactive”.
In the case of `C[C@]12Cc3cn[nH]c3C[C@@H]1CC[C@@H]1[C@H]2CC[C@@]2(C)[C@H]1CC[C@]2(C)O`, the Potency [1] is reported as “inactive”, the Potency [2] is reported as “inactive” and the Potency [3] is reported as “inactive”. The Potency [7] was “inactive”.
With `CN(C)NC(=O)CCC(=O)O` the Potency [1] was “inactive”, the Potency [2] was “inactive” and the Potency [5] was “inactive”. The Potency [9] was “inactive” and the Potency [7] was “inactive”.
In the case of `C[C@]12CC[C@@H]3[C@@H](CCC4=CC(=O)CC[C@@H]43)[C@@H]1CC[C@@H]2OC(=O)CCc1ccccc1`, the Potency [2] is reported as “inactive” and the Potency [3] is reported as “inactive”.
In the case of `C=C1C[C@H]2[C@H]3CCC(=O)[C@@]3(C)CC[C@@H]2[C@@]2(C)C=CC(=O)C=C12`, the Potency [5] is reported as “inactive”.
In the case of `CC(=Cc1csc(C)n1)[C@@H]1C[C@H]2O[C@@H]2CCC[C@H](C)[C@@H](O)[C@@H](C)C(=O)C(C)(C)[C@@H](O)CC(=O)O1`, the Potency [1] is reported as “inactive”, the Potency [2] is reported as “inactive” and the Potency [3] is reported as “inactive”. For the same molecule, the Potency [4] was “inactive”, the Potency [5] was “inactive” and the Potency [6] was “inactive”. For the same molecule, the Potency [7] was “inactive”.
For `O=[N+]([O-])c1ncc[nH]1`, the Potency [1] was “inactive”, the Potency [3] was “inactive” and the Potency [4] was “inactive”. The Potency [5] was “inactive” and the Potency [6] was 0.105 µM (active).
In the case of `CSCC[C@@H](NC(=O)[C@@H](Cc1ccccc1)NC(=O)CNC(=O)CNC(=O)[C@@H](N)Cc1ccc(O)cc1)C(=O)O`, the Potency [1] is reported as “inactive”, the Potency [2] is reported as “inactive” and the Potency [3] is reported as “inactive”. The Potency [5] was “inactive” and the Potency [6] was “inactive”.
For `CC(N[C@H]1C[C@H]1c1ccccc1)c1ccc2c(c1)OCCO2` (stereo partly specified), the Potency [1] was “inactive”, the Potency [2] was “inactive” and the Potency [4] was “inactive”. The Potency [5] was “inactive” and the Potency [6] was 0.469 µM (active).
In the case of `Cc1c(C(=O)c2cccc3ccccc23)c2cccc3c2n1[C@H](CN1CCOCC1)CO3`, the Potency [1] is reported as 23.5 µM (active) and the Potency [6] is reported as 26.4 µM (active).
For `O=C(NCC1CCOCC1)c1cnc(Nc2ccc(Cl)cc2Cl)nc1C(F)(F)F`, the Potency [1] was 4.69 µM (active), the Potency [3] was 3.32 µM (active) and the Potency [6] was “inactive”.
In the case of `CCOC(=O)c1cncn1[C@H](C)c1ccccc1`, the Potency [1] is reported as “inactive”, the Potency [2] is reported as “inactive” and the Potency [4] is reported as “inactive”. The Potency [5] was “inactive”.
For `N#C[C@H](O[C@@H]1O[C@H](CO[C@@H]2O[C@H](CO)[C@H](O)[C@H](O)[C@H]2O)[C@H](O)[C@H](O)[C@H]1O)c1ccccc1`, the Potency [1] was 23.5 µM (active), the Potency [2] was 20.9 µM (active) and the Potency [4] was 29.6 µM (active). The Potency [6] was 23.5 µM (active).
In the case of `CCCN1CCO[C@@H]2c3cc(O)ccc3OC[C@@H]21`, the Potency [1] is reported as “inactive”, the Potency [2] is reported as “inactive” and the Potency [3] is reported as 14.8 µM (active). For the same molecule, the Potency [5] was 20.9 µM (active) and the Potency [6] was “inactive”.
For `CN[C@@H]1Cc2cccc3[nH]c(=O)n(c23)C1`, the Potency [1] was “inactive”, the Potency [2] was “inactive” and the Potency [4] was “inactive”. The Potency [6] was “inactive”.
In the case of `CC(C)N[C@@H]1CCn2c(=O)[nH]c3cccc(c32)[C@@H]1O`, the Potency [1] is reported as 9.35 µM (active), the Potency [3] is reported as 0.372 µM (active) and the Potency [4] is reported as 6.62 µM (active). The Potency [6] was 20.9 µM (active).
For `CCNC(=O)CC1N=C(c2ccc(Cl)cc2)c2cc(OC)ccc2-n2c(C)nnc21` (stereo unspecified), the Potency [1] was 10.5 µM (active), the Potency [2] was 18.7 µM (active) and the Potency [3] was 11.8 µM (active). The Potency [4] was 14.8 µM (active) and the Potency [6] was 20.9 µM (active).
In the case of `COc1ccc(C(=O)c2c(C)n(CCN3CCOCC3)c3cc(I)ccc23)cc1`, the Potency [3] is reported as “inactive”.
In the case of `N=c1c2c(-c3ccccc3)c(-c3ccccc3)n(Cc3ccccc3)c2ncn1C1CCC(O)CC1` (stereo unspecified), the Potency [1] is reported as 1.32 µM (active), the Potency [3] is reported as 5.26 µM (active) and the Potency [4] is reported as 18.7 µM (active). For the same molecule, the Potency [5] was 23.5 µM (active), the Potency [6] was 11.8 µM (active) and the Potency [7] was 13.2 µM (active). The Potency [8] was 0.132 µM (active).
For `O=C(N[C@H]1CN2CCC1CC2)c1ccc(Cl)cc1`, the Potency [3] was 2.96 µM (active), the Potency [4] was “inactive” and the Potency [5] was “inactive”. For the same molecule, the Potency [6] was “inactive” and the Potency [7] was “inactive”.
In the case of `CCOC(=O)c1c(C(C#N)=CN)c2ccc(Cl)c(Cl)c2n1C`, the Potency [2] is reported as “inactive” and the Potency [3] is reported as 23.5 µM (active).
In the case of `CC(C)(C)c1cc(C=C(C#N)C#N)cc(Br)c1O`, the Potency [1] is reported as 16.6 µM (active), the Potency [4] is reported as 23.5 µM (active) and the Potency [5] is reported as 23.5 µM (active). The Potency [6] was 23.5 µM (active).
In the case of `COC[C@H]1OC(=O)c2coc3c2[C@@]1(C)C1=C(C3=O)[C@@H]2CC[C@H](O)[C@@]2(C)C[C@@H]1OC(C)=O`, the Potency [1] is reported as 0.209 µM (active), the Potency [3] is reported as 2.35 µM (active) and the Potency [4] is reported as 0.332 µM (active). The Potency [6] was 1.32 µM (active) and the Potency [7] was 2.09 µM (active).
With `C[C@]12CCC(=O)C(O)=C1CC[C@@H]1[C@H]3CCC(=O)[C@@]3(C)CC[C@@H]12` the Potency [1] was “inactive”, the Potency [2] was “inactive” and the Potency [5] was “inactive”. For the same molecule, the Potency [7] was “inactive”.
With `CC[C@H]1C=CC=CC[C@@H](C)[C@H](O)[C@@](C)(O)C(=O)[C@@H](C)[C@H](O)[C@@H](C)C(=O)[C@@H](C)[C@H](O)[C@@H](C)C=CC(=O)O[C@@H]2[C@@H](C)[C@H](CC1)O[C@]1(CC[C@H](C)[C@H](C[C@@H](C)O)O1)[C@H]2C` the Potency [1] was 0.0296 µM (active), the Potency [6] was 20.9 µM (active) and the Potency [9] was 0.001 µM (active).
In the case of `CCN1C[C@]2(OC(=O)c3ccccc3NC(C)=O)CC[C@H](OC)[C@@]34[C@H]5CC6[C@@H](OC)C[C@](O)(C(C[C@@H]23)[C@@H]14)[C@@]5(O)[C@@H]6OC`, the Potency [1] is reported as “inactive”, the Potency [3] is reported as “inactive” and the Potency [4] is reported as “inactive”. The Potency [5] was “inactive”, the Potency [6] was “inactive” and the Potency [9] was “inactive”.
For `Cc1c(N)nc([C@H](CC(N)=O)NC[C@@H](N)C(N)=O)nc1C(=O)N[C@H](C(=O)N[C@@H](C)[C@H](O)[C@@H](C)C(=O)N[C@@H](C(=O)NCCc1nc(-c2nc(C(=O)NCCC[S+](C)C)cs2)cs1)[C@@H](C)O)C(O[C@H]1O[C@H](CO)[C@H](O)[C@@H](O)[C@@H]1O[C@H]1O[C@H](CO)[C@@H](O)[C@H](OC(N)=O)[C@H]1O)c1cnc[nH]1` (stereo partly specified), the Potency [2] was 13.2 µM (active), the Potency [3] was 20.9 µM (active) and the Potency [5] was “inactive”. The Potency [6] was “inactive” and the Potency [7] was 0.264 µM (active).
In the case of `O=C1C=CC[C@@H]2[C@H]3CCCN4CCC[C@@H](CN12)[C@@H]34`, the Potency [2] is reported as “inactive”, the Potency [3] is reported as 20.9 µM (active) and the Potency [5] is reported as “inactive”. The Potency [6] was 16.6 µM (active).
With `C[C@]12CC[C@H]3[C@@H](CCC4=CC(=O)CC[C@@]43C)[C@H]1CC[C@H]2OC(=O)CCC1CCCC1` the Potency [2] was “inactive” and the Potency [6] was “inactive”.
In the case of `C=C[C@@H]1CN2CCC1C[C@@H]2[C@@H](O)c1ccnc2ccccc12` (stereo partly specified), the Potency [1] is reported as 18.7 µM (active), the Potency [2] is reported as “inactive” and the Potency [3] is reported as 13.2 µM (active). For the same molecule, the Potency [4] was 16.6 µM (active) and the Potency [6] was 18.7 µM (active).
With `Cc1nc(-c2ccc(-c3ccc(C(=O)N4CCc5cc6c(cc54)C4(CCN(C)CC4)CO6)cc3)c(C)c2)no1` the Potency [1] was “inactive”, the Potency [3] was “inactive” and the Potency [4] was “inactive”. The Potency [5] was “inactive”.
For `COc1ccc2c(c1)CN(C)CC2c1ccc(Cl)c(Cl)c1` (stereo unspecified), the Potency [1] was 16.6 µM (active), the Potency [2] was “inactive” and the Potency [3] was 0.0833 µM (active). The Potency [6] was 18.7 µM (active).
In the case of `CC1=NN=C(c2ccc(N)cc2)c2cc3c(cc2C1)OCO3`, the Potency [1] is reported as “inactive”, the Potency [4] is reported as “inactive” and the Potency [5] is reported as “inactive”.
In the case of `Cc1ccccc1-n1c(Cn2ncc3c(N)ncnc32)nc2cccc(C)c2c1=O`, the Potency [1] is reported as 0.332 µM (active), the Potency [3] is reported as 0.118 µM (active) and the Potency [4] is reported as 16.6 µM (active). The Potency [6] was 9.35 µM (active).

Source: PubChem BioAssay (NCATS)
